The campaign covered roughly 21,000 compounds. Fewer than 10 were called active.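 Rule for the calls: active = inhibition above 50% at the 20 µM single-dose screen; inactive = the rest.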 Not all results are given here.
Biological target: Alkaline phosphatase, tissue-nonspecific isozyme (Homo sapiens) (UniProt P05186)
Experiment: blockers of alkaline phosphatase TNAP catalysis – biochemical, colorimetric, p-nitrophenol readout, primary screen (AID 615);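 note: 0% = DMSO only wells and 100% = 1 mM levamisole wells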
Details: purified TNAP, pNPP hydrolysis, absorbance 405 nm; at 20 µM; hits give high values

Alkaline phosphatase, tissue-nonspecific isozyme (Homo sapiens), sequence (P05186 whole entry, looked up): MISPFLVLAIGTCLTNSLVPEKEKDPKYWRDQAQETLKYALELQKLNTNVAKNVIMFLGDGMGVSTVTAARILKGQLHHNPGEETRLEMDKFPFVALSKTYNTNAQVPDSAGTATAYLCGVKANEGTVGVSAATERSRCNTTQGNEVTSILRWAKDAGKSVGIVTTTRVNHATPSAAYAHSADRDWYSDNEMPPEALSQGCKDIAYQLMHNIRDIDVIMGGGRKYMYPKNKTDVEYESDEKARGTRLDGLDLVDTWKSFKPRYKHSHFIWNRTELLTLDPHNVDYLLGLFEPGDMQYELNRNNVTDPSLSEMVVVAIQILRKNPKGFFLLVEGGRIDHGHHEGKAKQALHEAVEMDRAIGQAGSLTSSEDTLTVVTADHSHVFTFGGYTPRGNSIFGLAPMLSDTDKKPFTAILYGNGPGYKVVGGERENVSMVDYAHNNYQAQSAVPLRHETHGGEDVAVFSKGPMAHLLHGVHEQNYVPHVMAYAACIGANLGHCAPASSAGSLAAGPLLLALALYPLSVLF

inhibition, inactive:
CCOc1cccc(NC(=O)C2CCCN(S(=O)(=O)c3ccc(OC)cc3)C2)c1 (centres undefined) -1.6%
O=c1[nH]c(=O)n(Cc2ccco2)c2c1C(C(F)(F)F)(C(F)(F)F)N=C(c1ccco1)N2 1.6%
CCN(CC)C(=O)CSc1nnc(-c2ccc(S(=O)(=O)NCc3ccccc3Cl)cc2)o1 3.4%
CCN(CC)CCN1C(=O)C(=O)/C(=C(/O)c2ccc(OC)c(OC)c2)C1c1ccccn1 (centres undefined) -8.8%
CCCOC(=O)C1=C(C)NC2=C(C(=O)C(C(=O)OC)C(C)C2)C1c1ccc(N(C)C)cc1 (centres undefined) 6.3%
COC(=O)c1cccc(NC(=O)CN2CCC(NC(=O)c3cc(OC)c(OC)c(OC)c3)CC2)c1 4.5%
Cn1nnnc1SCC(=O)N1CCN(Cc2ccccc2)CC1 3.1%
CCn1c(Cc2ccccc2)nnc1SCc1nc2ccccc2c(=O)[nH]1 2.9%
c1ccc(-n2ncc3c(N4CCCC4)ncnc32)cc1 4.2%
CC1(C)C2CCC1(C)C(OC(=O)CCn1ccnc1)C2 (centres undefined) 3.3%
Cc1cc(NC(=O)CCC(=O)N(c2cccc(F)c2)C(C(=O)NC2CCCC2)c2ccncc2)no1 (centres undefined) 2.9%
CCn1c(SCC(=O)c2ccc(Cl)s2)nnc1-c1cccs1 3.7%
COc1ccc2[nH]c3ccc(OC)cc3c2c1 6.8%
O=C(NCCN1CCOCC1)c1c(F)c(F)c(F)c(F)c1F -0.8%
CCOC(=O)c1ccc(N2C(=O)CC(Sc3nc(O)c(CC)c(=O)[nH]3)C2=O)cc1 (centres undefined) -2.3%
CC(C)c1nc(N2CCOCC2)c(C#N)c2c1COC(C)(C)C2 -4.2%
Cc1ccc2c(c1)c1ncn(CCC3=CCCCC3)c(=O)c1n2C 1.2%
CC1(C)CC(=O)C2=C(C1)NCN(CCCN1CCOCC1)C2 3%
c1ccc2c(NCC3CCCO3)nc(-c3ccncc3)nc2c1 (centres undefined) 3.1%
Cc1ccn2cc(C(=O)NC3CCN(Cc4ccccc4)CC3)nc2c1 -6.8%
CCC(C)(C)n1nnnc1C(c1cccs1)N1CCN(Cc2ccccc2)CC1 (centres undefined) -10%
COc1ccc(NC(=O)CSc2nnc(-c3cccs3)n2Cc2ccco2)cc1OC 3.1%
N#CNC1=NCN(CCc2ccccc2)CN1 4.9%
C=CCN1C(=O)C(O)(CC(=O)c2ccc(Cl)cc2)c2ccccc21 (centres undefined) 5.4%
CCc1ccc(-c2nnn(Cc3nc4ccccc4s3)n2)cc1 3%
O=C1[C@@H]2C(Cc3ccc(O)cc3)NC3(C(=O)Nc4ccc(F)cc43)[C@@H]2C(=O)N1c1ccc(F)cc1 (some centres undefined) 1.7%
COC(=O)c1ccccc1NC(=O)CN(Cc1ccccc1)S(C)(=O)=O 6%
CCCc1nc2ccccc2c(C(=O)OCc2nnc(-c3cc(OC)c(OC)c(OC)c3)o2)c1CC 1.2%
CCOC(=O)c1cc2occc2n1CC(=O)NC1CCC(C)CC1 (centres undefined) 5.1%
CCOc1cccc(=O)c2c(C)n(CC3CCCO3)c(C)c12 (centres undefined) -12.4%
O=C(NC1CC2CCCC(C1)N2C(=O)N1CCCCC1)C1CCCCC1 (centres undefined) 4.8%
CCOC(=O)C1C(=O)NC(N2CCN(c3ccccc3)CC2)=NC1c1ccco1 (centres undefined) 2.1%
CCN(Cc1cc2cc(C)ccc2[nH]c1=O)S(=O)(=O)c1ccccc1 6.4%
O=C(NCCCCO)C(F)(F)C(F)(F)C(F)(F)C(=O)NCCCCO 4.2%
Cc1cc(N2C(=O)C(=O)/C(=C(/O)c3ccccc3)C2c2cccc(Br)c2)no1 (centres undefined) 0.9%
CN(c1nc2ccccc2n2c(-c3ccco3)nnc12)S(=O)(=O)c1ccccc1 4.7%
CC(=O)c1cccc(NC(=O)N2CCCC2C(=O)NCCC(C)C)c1 (centres undefined) 7.2%
Cc1ccc(F)cc1NC(=O)c1cccc(N(C)C)c1 5%
CC1=C2C(=O)OC(c3ccoc3)C2(C)CCC1 (centres undefined) 0%
CCOC(=O)CSc1nnc(-c2ccco2)n1C 3%
Cc1ccc(C(=O)OCC(=O)NCc2ccc3c(c2)OCO3)s1 3.6%
Cc1ccc(S(=O)(=O)N2CCC(C(=O)OCC(=O)N3CC(=O)Nc4ccccc43)CC2)cc1 5.7%
CCCCCNC(=O)Cc1ccc(OC)cc1 2.1%
Cc1nc(NCc2ccccc2)c(C(N)=O)c2c1COC(C)(C)C2 3%
CC(=O)N(Cc1cccs1)C1CCOC(C)(C)C1 (centres undefined) 2.9%
CSc1nc(O)c(Cc2ccccc2)c(=O)[nH]1 0.9%
CC(C)C(NC(=O)c1cccc(S(=O)(=O)N2CCOCC2)c1)C(=O)NCCc1ccccn1 (centres undefined) 4.3%
CSCCC1NC2(C(=O)Nc3ccc(Cl)cc32)[C@@H]2C(=O)N(C3CCCC3)C(=O)[C@H]12 (some centres undefined) 7.3%
Cc1cnc(NC(=O)CSc2nnc(-c3ccc(Cl)cc3Cl)n2N)s1 -1.5%
COc1ccc(-c2c3c(=O)n(C)c(=O)n(C)c3cn2NC(C)=O)cc1 3.2%
CCSC1=C(C#N)C(=O)n2c1cc1c2CCCC1 1.7%
Cc1cc(C(=O)N2CCN(c3ccccn3)CC2)c(C)o1 6%
COc1cccc(-c2nnc(N(C)C(=O)c3ccno3)s2)c1 2.3%
CC(=O)N1CSCC1C(=O)O (centres undefined) 8.6%
COc1ccc(O)c(C=Nc2cc(C)on2)c1 5.7%
O=C1CSC(=O)N1CCOCCN1C(=O)CSC1=O 4.8%
COc1ccc(C2CC(c3ccc(C)cc3)Nc3nc(N)nn32)cc1 (centres undefined) 3.3%
CC1(C)CC(=O)C(C2=NC(C)(C)Cc3ccccc32)=C(O)C1 -1%
CCn1c(SCC(=O)NCc2ccco2)nnc1-c1ccc(N)cc1 0.2%
CCOc1cc(C)c(Cl)cc1S(=O)(=O)n1nnc2ccccc21 3.6%
CC1CCCN(C(=O)Cn2c(=O)oc3ccccc32)C1 (centres undefined) 3.7%
O=C(Nc1c(Cl)cccc1Cl)C1CCC1 3.6%
Cc1cc(C)nc(SCc2ccccc2C#N)n1 1.7%
COc1ccccc1Nc1ncc(C(C)=O)c(C)n1 1.9%
O=C(O)CN(Cc1ccco1)S(=O)(=O)c1ccccc1 0%
CCC(=O)Nc1ccc(C(=O)Nc2ccc3c(c2)C(=O)N(CC2CCCO2)C3=O)cc1 (centres undefined) 3.2%
CCCc1cc(=O)n2[nH]c(SCc3ccccc3)nc2n1 4.4%
N#Cc1nc(-c2ccc(OCc3ccccc3)cc2)oc1NCCCN1CCOCC1 4%
O=S(=O)(NCc1cccnc1)c1ccc(Br)s1 2.9%
Cc1ccc(C(=O)N2CCN(C3CCCCC3)CC2)s1 2.5%
COC(=O)c1cc(NC(=O)CN2CCC(C(N)=O)(N3CCCCC3)CC2)cc(C(=O)OC)c1 -6.8%
COc1cccc(NC(=O)c2ccccc2SC)c1 0.3%
COC(=O)c1ccc2c(c1)S(=O)(=O)NC(=NCCCN1CCOCC1)S2 3.7%
O=C(c1ccco1)N(Cc1nc2ccccc2c(=O)[nH]1)C1CCCC1 -5.2%
Cc1ccccc1OCCC(=O)Nc1c(C)n(C)n(-c2ccccc2)c1=O 0%
Cc1cc(C)c(C(=O)CN2C(=O)CCC2=O)cc1C 5%
O=S(=O)(c1ccccc1)N(CC(O)CN1CCCCC1)c1ccccc1 (centres undefined) -1.4%
COC(=O)c1ccccc1NC(=O)c1ccccc1NS(C)(=O)=O 8.2%
COC(=O)c1cc(Cl)c(NC(=O)c2ccco2)cc1OC -4.4%
COc1cc(OC)cc(C(=O)Nc2ncc3c(n2)CC(C)(C)CC3=O)c1 3.1%
CC1CCCCC1NC(=O)CSc1nnc(N)s1 (centres undefined) 0%
COc1ccc(CNC(=O)c2cc3c(=O)n4ccccc4nc3n(CC3CCCO3)c2=N)cc1 (centres undefined) 0.4%
COc1c(F)c(F)c(-c2csc(N)n2)c(F)c1F 1%
COC(=O)c1cccc(NC(=O)CSc2nc(C)cc(=O)[nH]2)c1 6.2%
CC(NCCO)C(=O)C12CC3CC(CC(C3)C1)C2 (centres undefined) 6.7%
CCn1nc(NC(=O)c2ccco2)c2cc3ccc(C)cc3nc21 4.2%
COc1ccc(CNC2CCCCC2)cc1 3.7%
CC(C)[C@H](NC(=O)Nc1ccc(S(N)(=O)=O)cc1)C(=O)O 4.9%
O=S(=O)(NCc1ccc2c(c1)OCO2)c1cccc2nsnc12 5.8%
Cc1ccc(S(=O)(=O)N2CCOCC2)cc1C(=O)NCc1ccc(F)cc1 0%
O=C(NCC1CCCO1)C(C(=O)c1ccccc1)n1cc(Cl)ccc1=O (centres undefined) 6.1%
Cc1nnc(N(Cc2ccco2)C(=O)c2ccno2)s1 1.8%
O=C(Nc1ccc2c(c1)OCCO2)c1ccncc1 3.7%
CCOC(=O)c1sc(/N=C/Nc2nc(C)c(C(=O)OCC)s2)nc1C 0%
COc1ccc(N(Cc2cc3cc(OC)ccc3[nH]c2=O)S(C)(=O)=O)cc1 2.6%
O=C(CSc1ncccn1)NCCc1ccccc1 1.9%
CC12CCC(C(=O)N(CCC#N)CCC#N)(CC1=O)C2(C)C (centres undefined) 5.5%
CNC(=O)CSc1nnc(CCc2ccccc2)n1-c1ccccc1 -9%
O=C(CCCOc1ccccc1)Nc1cccc(C(=O)O)c1 7.6%

Reference: PubChem BioAssay AID615 (Sanford-Burnham Center for Chemical Genomics, 2007)
